Experimental data taken from PubChem BioAssay (NCATS).
Inconclusive results are not listed. Entries that show only a call come without a potency. Calls of active or inactive are those of the source. Calls come from the whole dose curve.

How the values were obtained:
[1] = Primary qHTS for inhibitors of SARS-S pseudo-typed particle cell entry (AID 1479145); details: outcome: dose series up to 57.1 µM unless noted; note: nearly all actives have a fitted effect of over 45% in size
[2] = Primary qHTS for Huh7 cytotoxicity: counterscreen for inhibitors of MERS-S pseudotyped particle cell entry (AID 1479147); details: outcome: dose series up to 57.1 µM unless noted
[3] = Primary qHTS for inhibitors of MERS-S pseudo-typed particle cell entry (AID 1479149); details: outcome: dose series up to 57.1 µM unless noted; note: nearly all actives have a fitted effect of over 60% in size
[4] = Primary qHTS for Vero E6 cytotoxicity: counterscreen for inhibitors of SARS-S pseudo-typed particle cell entry (AID 1479150); details: outcome: dose series up to 57.1 µM unless noted
[5] = Cytotoxicity counterscreen for inhibitors of SARS-CoV-2 cell entry (AID 1645845); details: outcome: dose series up to 57.1 µM unless noted; note: nearly all actives have a fitted effect of over 50% in size
Method in brief: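 ATP-content luminescence (ATPLite 1step, 15 min RT) read after 48 h compound exposure of Expi293F cells stably expressing human ACE2; normalized to cells-only wells and media-only wells.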

[6] = Primary qHTS to identify inhibitors of SARS-CoV-2 cell entry (AID 1645846); details: SARS-CoV-2 pseudovirus cell entry assay, luminescence; activity change, negative = inhibition: at 57.1 µM (top of the series) unless noted; note: nearly all actives have a fitted effect of over 45% in size; note: potency is the fitted concentration of half-maximal effect
Method in brief: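 Inhibition of spike-mediated entry was scored in human ACE2-transfected Expi293F cells. Particles were MLV-pseudotyped with Wuhan-Hu-1 S carrying a 19-aa C-terminal deletion; signal was luciferase after two days, scaled between spike PP and fusion-protein-free PP.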

Structure (SMILES) | Potency [1] | Potency [2] | Potency [3] | Potency [4] | Potency [5] | activity change, negative = inhibition [6] [%] | Potency [6]
C=C(C)CNc1ccc(C(C)C(=O)O)cc1 (configuration not stated) | inactive | inactive | inactive | inactive | inactive | -20.2 | 
OC(CN1CCCCC1)c1cc(-c2ccccc2)on1 (configuration not stated) | inactive | inactive | inactive | inactive | inactive | -15.3 | 
CC(/C=C1\SC(=S)N(CC(=O)O)C1=O)=C\c1ccccc1 | inactive | inactive | inactive | inactive | inactive |  | inactive
C[C@@H](O)[C@H]1C(=O)N2C(C(=O)O)=C(S[C@@H]3CN[C@H](C(=O)Nc4cccc(C(=O)O)c4)C3)[C@H](C)[C@H]12 | inactive | inactive | inactive | inactive | inactive | 0.84 | 
CC(C)(C)NCC(O)CSc1nc(-c2ccc(C(N)=O)s2)cs1 (configuration not stated) | inactive | inactive | inactive | inactive | inactive | -22.9 | 
NC(=O)OCC(O)COc1ccc(Cl)cc1 (configuration not stated) | inactive | inactive | inactive | inactive | inactive |  | inactive
O=P(O)(O)OP(=O)(O)O | inactive | inactive | inactive | inactive | inactive | -3.78 | 
C[C@H](CCC(=O)O)[C@H]1CC[C@H]2[C@@H]3CC[C@@H]4C[C@H](O)CC[C@]4(C)[C@@H]3C[C@H](O)[C@]12C | inactive | inactive | inactive | inactive | inactive |  | inactive
CC12C=CC(=O)NC1CCC1C2CCC2(C)C(C(=O)Nc3cc(C(F)(F)F)ccc3C(F)(F)F)CCC12 (configuration not stated) | inactive | inactive | inactive | inactive | inactive | -8.68 | 
CCC(O)c1ccccc1 (configuration not stated) | inactive | inactive | inactive | inactive | inactive | -0.957 | 
CC(C)(CO)[C@@H](O)C(=O)NCCC(=O)NCCSSCCNC(=O)CCNC(=O)[C@H](O)C(C)(C)CO | inactive | inactive | inactive | inactive | inactive | -13.3 | 
O=P(O)(O)CP(=O)(O)O | inactive | inactive | inactive | inactive | inactive | -15.6 | 
C#C[C@]1(O)CCC2C3CCC4=C(CCC(=O)C4)C3CC[C@@]21C (some centres not stated) | inactive | inactive | inactive | inactive | inactive | -12.9 | 
CCNC(=O)CCC/C=C\C[C@@H]1[C@@H](/C=C/[C@@H](O)CCc2ccccc2)[C@H](O)C[C@@H]1O | inactive | inactive | inactive | inactive | inactive | -19.7 | 
CN[C@H]1C[C@@H](N)[C@H](O)[C@@H](O[C@@H]2O[C@H](CO)[C@H](O)[C@@H]3OC4(O[C@H]23)O[C@H]([C@@H](N)CO)[C@H](O)[C@H](O)[C@H]4O)[C@@H]1O (some centres not stated) | inactive | inactive | inactive | inactive | inactive |  | 17.8 µM (active)
CCCC[C@H](C)C[C@H](O)/C=C/[C@H]1[C@H](O)CC(=O)[C@@H]1CCCC/C=C/C(=O)O | inactive | inactive | inactive | inactive | inactive | -18.9 | 
Cc1cc(N2CCN([C@@H]3CN[C@H](C(=O)N4CCSC4)C3)CC2)n(-c2ccccc2)n1 | inactive | inactive | inactive | inactive | inactive | -20 | 
CN1C(=O)[C@]23C[C@H]4C(C)(C)[C@]5(CNc6c5ccc5c6OC=CC(C)(C)O5)C[C@@]41CN2CC[C@@]3(C)O | inactive | inactive | inactive | inactive | inactive |  | inactive
NC(=S)NS(=O)(=O)c1ccc(N)cc1 | inactive | inactive | inactive | inactive | inactive | -18.4 | 
Cc1onc(-c2c(F)cccc2Cl)c1C(=O)N[C@@H]1C(=O)N2[C@@H]1SC(C)(C)[C@H]2C(=O)O | inactive | inactive | inactive | inactive | inactive | -29.1 | 
O=C(O)[C@@H]1C(=CCO)O[C@@H]2CC(=O)N12 | inactive | inactive | inactive | inactive | inactive |  | inactive
NC(N)=NCCC[C@@H](N)C(=O)N[C@@H](CCCN=C(N)N)C(=O)N1CCC[C@H]1C(=O)N1C[C@H](O)C[C@H]1C(=O)NCC(=O)N[C@@H](Cc1cccs1)C(=O)N[C@@H](CO)C(=O)N1Cc2ccccc2C[C@@H]1C(=O)N1[C@H](C(=O)N[C@@H](CCCN=C(N)N)C(=O)O)C[C@@H]2CCCC[C@@H]21 | inactive | inactive | inactive | inactive | inactive |  | inactive
